{
  "source": "PubChem BioAssay (NCATS)",
  "note": "Results filed as inconclusive are left out. Where a call stands in place of a potency, no number is given. Calls of active or inactive are those of the source. The call rests on the fitted dose curve; in most records, active means well fitted inhibition curve with a large enough effect; inconclusive means small, poorly fitted or top-dose-only effect; inactive means no such curve, though single readings can be large or run the other way. Potency means the concentration at half of the fitted maximal effect.",
  "data": [
    {"assay": "qHTS for Inhibitors of the Aldehyde Dehydrogenase Family (ALDH1A2, ALDH1A3, ALDH2, ALDH3A1) (AID 2061307); further: nearly all actives have a fitted effect of over 50% in size; on potency: test system not described further here", "conditions": "ALDH inhibition qHTS; series mostly up to 50.3 µM", "values": [
      {"molecule": "O=C(Nc1cccc(S(=O)(=O)N2CCOCC2)c1)c1ccc(CN2CCc3ccccc3C2)cc1", "Potency": "3.98 µM (active)"},
      {"molecule": "O=C(Nc1ncc(CN2CCOCC2)s1)c1ccc(-c2cccc([N+](=O)[O-])c2)o1", "Potency": "28.2 µM (active)"},
      {"molecule": "CC(NC(=O)c1c(O)nc2ccccn2c1=O)c1ccccc1", "note": "(stereo not given)", "Potency": "inactive"},
      {"molecule": "O=C(O)c1csc(-n2[nH]c(-c3ccc(F)c(Cc4ccccc4)c3)cc2=O)n1", "Potency": "22.5 µM (active)"},
      {"molecule": "COc1cccc(N2CCN(c3ncnc4c3c(-c3ccccc3)cn4-c3cccc(C(F)(F)F)c3)CC2)c1", "Potency": "inactive"},
      {"molecule": "CCc1ccc(CSc2nccn2-c2ccccc2)cc1", "Potency": "inactive"},
      {"molecule": "Ic1ccc(CN2CCC(N(CCc3ccccc3)Cc3ccccc3)CC2)cc1", "Potency": "inactive"},
      {"molecule": "O=C(O)Cc1ccc(S(=O)(=O)N2CCCC2)s1", "Potency": "11.3 µM (active)"},
      {"molecule": "COc1ccc(-n2ccc(C(=O)Nc3cccnc3OC)n2)cc1", "Potency": "inactive"},
      {"molecule": "CC(=O)c1cccc(NC(=O)c2noc3c2CSc2ccccc2-3)c1", "Potency": "inactive"},
      {"molecule": "O=C1NC(c2ccc(N3CCOCC3)cc2)(c2ccsc2)CC(O)=C1Sc1ccccc1Cl", "note": "(stereo not given)", "Potency": "inactive"},
      {"molecule": "O=C(c1cccc(Cl)c1)c1no[n+]([O-])c1C(=O)c1cccc(Cl)c1", "Potency": "12.7 µM (active)"},
      {"molecule": "COc1ccc(Cl)cc1NC(=O)c1nn(-c2ccc(C)cc2)c(=O)n(C)c1=O", "Potency": "inactive"},
      {"molecule": "Cc1occc1C(=O)N1CCc2cc(-c3nc(NC(=O)Cc4ccc5c(c4)OCO5)sc3C)ccc21", "Potency": "7.08 µM (active)"},
      {"molecule": "N#Cc1nc(-c2cccc3ccccc23)oc1NCCC1CNC1", "Potency": "15.8 µM (active)"},
      {"molecule": "Cc1ccc(-n2ncc3c(Nc4cccc(C(=O)O)c4)ncnc32)cc1", "Potency": "inactive"},
      {"molecule": "CC(Sc1nc2nn(C3COC3)cc2c(=O)n1-c1ccccc1)c1ccccn1", "note": "(stereo not given)", "Potency": "inactive"},
      {"molecule": "NC(=O)Cc1ccc(Nc2ncnc3c2cnn3-c2ccccc2)cc1", "Potency": "inactive"},
      {"molecule": "Cn1ccc(=Nc2ccc(NC(=O)c3ccc(N=c4ccn(C)c5ccc([N+](=O)[O-])cc45)cc3)cc2)cc1", "Potency": "8.96 µM (active)"},
      {"molecule": "COc1ccc(CC2NCCC3=CC(=O)CCC32)cc1O", "note": "(stereo not given)", "Potency": "inactive"},
      {"molecule": "O=C(N/N=C/c1ccc(Sc2ccccn2)o1)c1cccc(F)c1", "Potency": "15.9 µM (active)"},
      {"molecule": "O=S(=O)(Nc1ccccc1F)c1cccc(NC(=S)NCCN2CCOCC2)c1", "Potency": "inactive"},
      {"molecule": "Cn1nnnc1Sc1ncnc2n[nH]c(-c3ccccc3)c12", "Potency": "inactive"},
      {"molecule": "COc1ccc(-c2cc(C(=O)Nc3sc4c(c3C(N)=O)CCCC4)no2)cc1", "Potency": "inactive"},
      {"molecule": "COc1ccc(-c2cc(=O)n(-c3nc(C(=O)O)cs3)[nH]2)cc1", "Potency": "inactive"},
      {"molecule": "O=C(Nc1cccnc1)c1nccs1", "Potency": "inactive"},
      {"molecule": "Cc1oc(-c2ccc(C(F)(F)F)cc2)nc1COc1cccc2cc(NS(=O)(=O)C(F)(F)F)ccc12", "Potency": "12.7 µM (active)"},
      {"molecule": "N[C@H](CCC(=O)Nc1cccc(-c2nn3c(=O)cc(N4CCNCC4)nc3s2)c1)C(=O)O", "Potency": "inactive"},
      {"molecule": "COc1cccc(NC(=O)c2cc3ccccc3[nH]c2=O)c1", "Potency": "inactive"},
      {"molecule": "O=C(O)c1cccc(COc2cccc([N+](=O)[O-])c2)c1", "Potency": "0.269 µM (active)"},
      {"molecule": "COc1ccc(C(=O)N=Nc2c(O)n(Cc3c(Cl)cccc3Cl)c3ccccc23)cc1", "Potency": "inactive"},
      {"molecule": "COc1ccc(-n2ncc3c2CCCC3NC(=O)c2cc(NC(C)=O)ccn2)cc1", "note": "(stereo not given)", "Potency": "inactive"},
      {"molecule": "N#Cc1ccc(C(=O)Nc2nnc(C3=COCCO3)o2)cc1", "Potency": "inactive"},
      {"molecule": "COc1cccc(-c2cnc(N3CCC(C(N)=O)CC3)s2)c1", "Potency": "inactive"},
      {"molecule": "COc1ccc(C(N)=O)cc1NC(=O)c1ccn(-c2ccc(F)cc2)n1", "Potency": "inactive"},
      {"molecule": "COc1ccc(C2CC(=O)Nc3nc(N4CCCCC4)sc32)c(OC)c1", "note": "(stereo not given)", "Potency": "inactive"},
      {"molecule": "O=C(Nc1ccc(S(=O)(=O)N2CCOC(c3ccccc3)C2)cc1)c1ccc(CN2CCc3ccccc3C2)cc1", "note": "(stereo not given)", "Potency": "inactive"},
      {"molecule": "Cc1ccccc1CN1CCN(Cc2ccc3ccccc3n2)CC1CCO", "note": "(stereo not given)", "Potency": "3.18 µM (active)"},
      {"molecule": "CCn1nc(C)c(CNc2ccc(S(N)(=O)=O)cc2C#N)c1C", "Potency": "inactive"},
      {"molecule": "Cc1c(P(=S)(c2ccccc2)c2ccccc2)[n+]2ccccc2n1C/C=C/c1ccc(C(F)(F)F)cc1", "Potency": "7.94 µM (active)"}
    ]}
  ]
}
